Results from PubChem BioAssay (Tox21).
Where “and” joins values, the source holds several entries; their conditions need not be identical. Equal values may be shown once. Inconclusive results are not listed. Entries that show only a call come without a potency. A structure can be active in one record and inactive in another. Calls of active or inactive are those of the source. Unless noted, calls come from the whole dose curve; as a rule, active = well fitted curve in the direction sought with a large enough effect in the repeat runs; inconclusive = weak or mixed curves; inactive = no such curve, though single readings can be large; an effect the other way counts as inactive or inconclusive.

What was measured:
[1] = qHTS assay to identify small molecule agonists of the estrogen receptor alpha (ER-alpha) signaling pathway in the presence of an antagonist - cell viability counter screen (AID 1259386);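 note: cells exposed to compounds for 22 h at 37 °C before the viability read; nearly all actives have a fitted effect of over 30% in size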; note: potency is the fitted concentration of half-maximal effect
Procedure, shortened: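 Using estrogen-depleted VM7Luc4E2 cells, the 15-concentration compound series was applied together with 10.0nM ICI-182,780 and incubated 22hr at 37C/5% CO2. Cell viability was then scored by CellTiter-Fluor.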

[2] = biological target: Progesterone receptor (Homo sapiens) (UniProt P06401); assay: qHTS assay to identify small molecule agonists of the progesterone receptor (PR) signaling pathway (AID 1346784; calls by dose curve; note: nearly all actives have a fitted effect of over 30% in size; note: potency is the fitted concentration of half-maximal effect)
Procedure, shortened: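 PR-UAS-bla HEK 293T cells carrying a UAS-driven beta-lactamase reporter were seeded in medium with 2% charcoal-stripped FBS, preincubated 6 hr at 37C, then exposed to compounds in DMSO for 16 hr; agonism was read by LiveBLAzer B/G FRET fluorescence.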

[3] = biological target: Progesterone receptor (Homo sapiens) (UniProt P06401); assay: qHTS assay to identify small molecule antagonists of the progesterone receptor (PR) signaling pathway (AID 1346795; active = well fitted inhibition curve with a large enough effect in the signal ratio in the repeat runs, not every such curve was filed as active; the % refers to the signal ratio; note: potency is the fitted concentration of half-maximal effect)
Procedure, shortened: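 PR-UAS-bla HEK293T cells carrying a UAS-driven beta-lactamase reporter were plated in medium with 2% charcoal-stripped FBS and rested 6 hr at 37C. Compounds were added with 1 nM R5020 (final) for 16 hr, then FRET substrate loaded 2 hr at room temperature.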

[4] = qHTS assay to identify small molecule agonists of the progesterone receptor (PR) signaling pathway - cell viability counter screen (AID 1346799; calls by dose curve; note: nearly all actives have a fitted effect of over 45% in size; note: potency is the fitted concentration of half-maximal effect)
Procedure, shortened: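 PR-UAS-bla HEK293T cells, 3,000 per well in medium with 2% charcoal-stripped FBS, were preincubated 6 hr at 37C, then exposed to compounds for 16 hr; viability was read as CellTiter-Glo luminescence after 30 min at room temperature.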

[5] = qHTS assay to identify small molecule antagonists of the TGF-beta/Smad signaling pathway - cell viability counter screen (AID 1346824); note: nearly all actives have a fitted effect of over 50% in size
Procedure, shortened: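 SBE-bla HEK 293T cells, incubated overnight, then compound plus 0.25 ng/mL TGF-beta1 (stock added) for 5 hr at 37 C. Viability was read in the same wells by CellTiter-Glo luminescence after 30 min at room temperature.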

[6] = qHTS assay to identify small molecule agonists of the TGF-beta/Smad signaling pathway - cell viability counter screen (AID 1346829); note: top concentration of the series differs between compounds; nearly all actives have a fitted effect of over 45% in size
Procedure, shortened: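 Here the cytotoxicity of library compounds is measured in SBE-bla HEK 293T cells treated for 5 hr, using CellTiter-Glo added to wells already read for the beta-lactamase reporter.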

[7] = qHTS assay to identify small molecule agonists of the TGF-beta/Smad signaling pathway (AID 1346859; active = well fitted activation curve with a large enough effect in the signal ratio in the repeat runs, not every such curve was filed as active; the % refers to the signal ratio; note: series mostly up to about 77 µM)
Procedure, shortened: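 HEK 293T cells stably carrying a beta-lactamase reporter driven by the Smad binding element were seeded overnight, exposed to DMSO-dissolved compounds for 5 hr at 37 C, 5% CO2, then loaded with FRET substrate for 2 hr at room temperature.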

[8] = Human pregnane X receptor (PXR) small molecule agonists, qHTS cell viability counter screen (AID 1346977); note: nearly all actives have a fitted effect of over 50% in size; note: potency is the fitted concentration of half-maximal effect
Procedure, shortened: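 PXR-Luc HepG2 cells in medium with 5% charcoal-stripped FBS were pre-incubated 5hr, then exposed to compounds for 24hr at 37C. Viability was read in the same wells by CellTiter-Fluor fluorescence, reagent added after 23hr with a 1hr incubation.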

[9] = Caspase-3/7 induction in HepG2 cells by small molecules, qHTS assay (AID 1346978); note: nearly all actives have a fitted effect of over 15% in size; note: potency is the fitted concentration of half-maximal effect
Procedure, shortened: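 Wild-type HepG2 cells, 2,000/well, settled 5 hr at 37 C and 5% CO2, then compound-treated for 17 hr; caspase-3/7 activity read by luminescent Caspase-Glo 3/7 after 30 min at room temperature.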

[10] = Caspase-3/7 induction in CHO-K1 cells by small molecules, qHTS cell viability counter screen (AID 1346979); note: nearly all actives have a fitted effect of over 35% in size; note: potency is the fitted concentration of half-maximal effect
Procedure, shortened: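 Wild-type CHO-K1 cells were seeded at 1,500 per well, rested 5hr at 37 C, then exposed to compounds in DMSO. After 16hr, CellTiter-Fluor reagent was added and fluorescence read 1hr later as the viability measure.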

[11] = Caspase-3/7 induction in CHO-K1 cells by small molecules, qHTS assay (AID 1346980); note: nearly all actives have a fitted effect of over 15% in size
Procedure, shortened: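 Wild-type CHO-K1 cells exposed to compounds for 17hr at 37 C, 5% CO2. Caspase-3/7 activity then measured by Caspase-Glo 3/7 luminescence after 30min at room temperature.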

[12] = Caspase-3/7 induction in HepG2 cells by small molecules, qHTS cell viability counter screen (AID 1346981); note: nearly all actives have a fitted effect of over 30% in size; note: potency is the fitted concentration of half-maximal effect
Procedure, shortened: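 After a 5-hr attachment period at 37 C and 5% CO2, wild-type HepG2 cells received compounds in DMSO. Sixteen hours later CellTiter-Fluor was dispensed and the fluorescent signal quantified after a further hour.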

[13] = biological target: Nuclear receptor subfamily 1 group I member 2 (Homo sapiens) (UniProt O75469); assay: Human pregnane X receptor (PXR) small molecule agonists, qHTS assay (AID 1346982); note: nearly all actives have a fitted effect of over 35% in size; note: potency is the fitted concentration of half-maximal effect
Procedure, shortened: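 Tox21 qHTS; PXR-Luc HepG2; compounds pinned from DMSO; 24 hr, 37 C; ONE-Glo luciferase detection, 30 min room temperature.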

[14] = biological target: Nuclear receptor subfamily 1 group I member 2 (Rattus norvegicus) (UniProt Q9R1A7); assay: Rat pregnane X receptor (rPXR) activation by small molecules, qHTS assay (AID 1346983); conditions: rPXR luciferase reporter cells, One-Glo luminescence, 24 h; stronger effect = higher value; note: nearly all actives have a fitted effect of over 20% in size
Procedure, shortened: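 Cell-based rPXR activation assay: rPXR cells, 2,000 per well, rested 5hr at 37 C, then exposed to compounds in DMSO for 24 hr at 37 C. Luciferase activity read by One-Glo luminescence after 30 min at room temperature.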

[15] = biological target: Nuclear receptor subfamily 1 group I member 2 (Homo sapiens) (UniProt O75469); assay: Human pregnane X receptor (PXR) activation by small molecules, qHTS assay (AID 1346985); note: nearly all actives have a fitted effect of over 40% in size
Procedure, shortened: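 DPX-2 cells (HepG2 co-transfected with a PXR response element and a CYP3A4-promoter luciferase construct) were seeded at 2,000 per well, rested 5 hr at 37C, then exposed to DMSO-dissolved compounds for 24 hr. Activation was read as luciferase luminescence.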

[16] = biological target: Cytochrome P450 2D6 (Homo sapiens) (UniProt P10635); assay: Cytochrome P450 Family 2 Subfamily D Member 6 (CYP2D6) small molecule antagonists: luciferase reporter qHTS assay (AID 1671196); note: nearly all actives have a fitted effect of over 50% in size; note: potency is the fitted concentration of half-maximal effect
Procedure, shortened: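 Room-temperature luminescent CYP2D6 activity assay: compound preincubated 10 min with enzyme–substrate mix, NADPH-initiated reaction 1 h, detection reagent 20 min before reading.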

[17] = biological target: Cytochrome P450 2C19 (Homo sapiens) (UniProt P33261); assay: Cytochrome P450 Family 2 Subfamily C Member 19 (CYP2C19) small molecule antagonists: luciferase reporter qHTS assay (AID 1671197); note: nearly all actives have a fitted effect of over 65% in size; note: potency is the fitted concentration of half-maximal effect
Procedure, shortened: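 Light output is proportional to CYP2C19 activity: proluciferin substrate is converted to luciferin, then detected by a luciferin detection reagent that also stops the 1 h, 37C NADPH-driven reaction. Ketoconazole serves as positive control.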

[18] = biological target: Thyrotropin-releasing hormone receptor (Homo sapiens) (UniProt P34981); assay: qHTS assay to identify small molecule antagonists of the thyrotropin-releasing hormone receptor (TRHR) signaling pathway (AID 1346877; active = well fitted inhibition curve with a large enough effect in the repeat runs, not every such curve was filed as active; note: series mostly up to about 51 µM)
Procedure, shortened: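 Calcium signal in dye-loaded TRHR/HEK293 cells; compounds added 5 min before TRH (1 nM final); fluorescence monitored 3 min at 1 s steps.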

[19] = biological target: Thyrotropin-releasing hormone receptor (Homo sapiens) (UniProt P34981); assay: qHTS assay to identify small molecule agonists of the thyrotropin-releasing hormone receptor (TRHR) signaling pathway (AID 1346891; calls by dose curve; note: series mostly up to about 58 µM)
Procedure, shortened: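 TRHR-expressing HEK293 cells were plated 18 h at 37 °C/5% CO2, loaded with calcium dye 2 h at 37 °C, then given compound in DMSO; fluorescence was read kinetically for 3 min at 1 s intervals.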

[20] = qHTS assay to identify small molecule antagonists of the progesterone receptor (PR) signaling pathway - cell viability counter screen (AID 1346798); note: series mostly up to about 92 µM; nearly all actives have a fitted effect of over 50% in size
Procedure, shortened: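 PR-UAS-bla HEK293T cells in medium with 2% charcoal-stripped FBS were treated with compounds plus R5020 for 16 hr at 37C. Cell viability was then read by CellTiter-Glo luminescence after 30 min at room temperature in the same wells.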

Chain of Thyrotropin-releasing hormone receptor (Homo sapiens) (P34981 whole entry, looked up): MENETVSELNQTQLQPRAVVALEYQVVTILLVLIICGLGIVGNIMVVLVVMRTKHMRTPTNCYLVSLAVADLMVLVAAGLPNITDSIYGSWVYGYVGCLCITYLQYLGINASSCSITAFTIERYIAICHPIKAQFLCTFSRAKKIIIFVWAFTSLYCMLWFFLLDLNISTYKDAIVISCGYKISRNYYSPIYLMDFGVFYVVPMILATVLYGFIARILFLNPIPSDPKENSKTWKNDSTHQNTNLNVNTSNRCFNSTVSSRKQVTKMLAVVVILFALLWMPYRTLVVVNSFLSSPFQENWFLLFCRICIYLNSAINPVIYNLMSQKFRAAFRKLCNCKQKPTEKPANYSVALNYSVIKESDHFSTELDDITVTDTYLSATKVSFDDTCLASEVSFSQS
Chain of Nuclear receptor subfamily 1 group I member 2 (Homo sapiens) (O75469 whole entry, looked up): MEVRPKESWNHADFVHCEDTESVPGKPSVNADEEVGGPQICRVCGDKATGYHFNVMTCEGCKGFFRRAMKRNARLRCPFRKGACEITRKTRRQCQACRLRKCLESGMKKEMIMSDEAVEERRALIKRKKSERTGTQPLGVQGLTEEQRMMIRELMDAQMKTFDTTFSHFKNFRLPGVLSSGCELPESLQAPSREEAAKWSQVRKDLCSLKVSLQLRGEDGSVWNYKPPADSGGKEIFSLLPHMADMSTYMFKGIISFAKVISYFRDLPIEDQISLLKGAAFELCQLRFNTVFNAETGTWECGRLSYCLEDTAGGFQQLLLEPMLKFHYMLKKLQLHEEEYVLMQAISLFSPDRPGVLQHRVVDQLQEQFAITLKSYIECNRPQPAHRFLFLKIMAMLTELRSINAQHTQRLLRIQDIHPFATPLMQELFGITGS
Chain of Cytochrome P450 2C19 (Homo sapiens) (P33261 whole entry, looked up): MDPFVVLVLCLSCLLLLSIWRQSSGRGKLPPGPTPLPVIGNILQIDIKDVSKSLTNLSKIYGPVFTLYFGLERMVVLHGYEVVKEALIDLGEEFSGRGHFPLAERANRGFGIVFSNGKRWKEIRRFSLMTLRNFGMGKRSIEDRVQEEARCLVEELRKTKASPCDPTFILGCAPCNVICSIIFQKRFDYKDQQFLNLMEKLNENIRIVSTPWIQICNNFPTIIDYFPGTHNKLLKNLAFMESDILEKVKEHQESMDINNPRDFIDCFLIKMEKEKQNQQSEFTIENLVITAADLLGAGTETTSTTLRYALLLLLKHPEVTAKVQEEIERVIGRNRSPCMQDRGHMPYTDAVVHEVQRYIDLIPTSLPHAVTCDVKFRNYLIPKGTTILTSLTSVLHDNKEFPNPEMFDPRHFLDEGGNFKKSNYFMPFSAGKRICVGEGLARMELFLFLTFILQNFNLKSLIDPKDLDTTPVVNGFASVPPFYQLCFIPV
Chain of Nuclear receptor subfamily 1 group I member 2 (Rattus norvegicus) (Q9R1A7 whole entry, looked up): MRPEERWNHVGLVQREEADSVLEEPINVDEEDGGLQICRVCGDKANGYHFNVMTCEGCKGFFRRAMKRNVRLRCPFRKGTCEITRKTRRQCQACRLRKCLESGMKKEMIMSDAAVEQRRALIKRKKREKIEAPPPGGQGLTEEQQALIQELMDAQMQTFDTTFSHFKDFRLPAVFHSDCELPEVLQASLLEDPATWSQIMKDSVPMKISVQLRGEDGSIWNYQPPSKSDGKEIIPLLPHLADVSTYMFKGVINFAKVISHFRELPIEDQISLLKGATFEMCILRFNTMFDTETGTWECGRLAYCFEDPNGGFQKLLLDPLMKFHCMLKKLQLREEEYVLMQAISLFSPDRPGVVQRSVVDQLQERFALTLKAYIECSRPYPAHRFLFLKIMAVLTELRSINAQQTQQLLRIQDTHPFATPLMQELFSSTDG
Chain of Progesterone receptor (Homo sapiens) (P06401 whole entry, looked up): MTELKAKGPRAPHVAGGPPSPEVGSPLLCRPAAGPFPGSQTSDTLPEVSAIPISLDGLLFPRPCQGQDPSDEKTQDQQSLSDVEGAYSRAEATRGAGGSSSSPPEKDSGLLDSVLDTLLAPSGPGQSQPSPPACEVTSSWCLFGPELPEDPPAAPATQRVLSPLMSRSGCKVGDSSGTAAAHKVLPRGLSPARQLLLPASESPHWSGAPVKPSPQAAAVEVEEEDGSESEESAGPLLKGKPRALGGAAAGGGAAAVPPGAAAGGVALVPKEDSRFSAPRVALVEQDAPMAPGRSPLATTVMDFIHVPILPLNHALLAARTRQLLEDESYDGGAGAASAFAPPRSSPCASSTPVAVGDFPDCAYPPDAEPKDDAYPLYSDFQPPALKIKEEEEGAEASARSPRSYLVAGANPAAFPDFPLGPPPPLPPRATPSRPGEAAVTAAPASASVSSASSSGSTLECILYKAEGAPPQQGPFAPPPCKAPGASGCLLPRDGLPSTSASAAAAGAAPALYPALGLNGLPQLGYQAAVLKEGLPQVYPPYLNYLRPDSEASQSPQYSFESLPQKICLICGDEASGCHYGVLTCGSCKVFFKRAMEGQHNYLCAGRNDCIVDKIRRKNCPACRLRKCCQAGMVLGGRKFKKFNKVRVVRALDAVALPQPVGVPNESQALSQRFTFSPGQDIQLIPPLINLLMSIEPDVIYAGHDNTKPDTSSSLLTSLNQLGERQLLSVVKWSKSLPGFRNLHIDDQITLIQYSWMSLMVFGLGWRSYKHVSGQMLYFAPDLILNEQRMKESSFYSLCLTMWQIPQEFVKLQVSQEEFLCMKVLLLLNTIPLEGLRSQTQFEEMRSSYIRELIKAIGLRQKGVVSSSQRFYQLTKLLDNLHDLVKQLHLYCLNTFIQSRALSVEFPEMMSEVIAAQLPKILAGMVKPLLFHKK
Chain of Cytochrome P450 2D6 (Homo sapiens) (P10635 whole entry, looked up): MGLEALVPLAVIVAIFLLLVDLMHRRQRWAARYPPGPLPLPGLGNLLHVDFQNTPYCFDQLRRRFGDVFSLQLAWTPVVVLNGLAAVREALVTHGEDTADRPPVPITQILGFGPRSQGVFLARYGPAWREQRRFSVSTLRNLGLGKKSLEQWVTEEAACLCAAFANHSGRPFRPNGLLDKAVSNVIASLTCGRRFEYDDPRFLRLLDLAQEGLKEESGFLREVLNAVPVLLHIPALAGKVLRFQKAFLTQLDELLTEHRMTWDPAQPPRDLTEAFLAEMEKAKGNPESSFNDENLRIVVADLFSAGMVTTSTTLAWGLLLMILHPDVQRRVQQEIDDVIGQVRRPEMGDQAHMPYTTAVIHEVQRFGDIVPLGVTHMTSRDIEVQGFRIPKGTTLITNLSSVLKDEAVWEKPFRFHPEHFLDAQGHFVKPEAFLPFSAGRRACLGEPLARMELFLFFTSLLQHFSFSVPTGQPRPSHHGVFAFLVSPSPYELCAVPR

Row | Compound | Potency [1] | Potency [2] | Potency [3] | Potency [4] | Potency [5] | Potency [6] | outcome [7] | Potency [8] | Potency [9] | Potency [10] | Potency [11] | Potency [12] | Potency [13] | max activation [14] | Potency [15] | Potency [16] | Potency [17] | Potency [18] | Potency [19] | Potency [20]
1 | N[C@@H]1CONC1=O | inactive | inactive | inactive | inactive | inactive | inactive | inactive | inactive | inactive | inactive | inactive | inactive | inactive | -2.48% (inactive) | inactive | inactive | inactive | – | – | –
2 | COc1nc(C)nc(Cl)c1NC1=NCCN1 | inactive | inactive | inactive | inactive | inactive | inactive | – | inactive | inactive | inactive | inactive | inactive | inactive | -0.617% (inactive) | inactive | inactive | inactive | inactive | inactive | –
3 | O=Cc1ccc(Cl)cc1 | inactive | inactive | inactive | inactive | inactive | inactive | inactive | inactive | inactive | inactive | inactive | inactive | inactive | – | – | – | – | inactive | inactive | –
4 | CCCN[C@H]1CCc2nc(N)sc2C1 | inactive | inactive | inactive | inactive | inactive | inactive | inactive | inactive | inactive | inactive | inactive | inactive | – | -1.97% (inactive) | – | – | – | – | – | –
5 | [Cl][In]([Cl])[Cl] | inactive | inactive and 27.3 µM (active) | inactive | – | inactive | inactive | – | inactive | inactive | inactive | inactive | inactive | inactive | -5.91% (inactive) | inactive | inactive | inactive and 35.6 µM (active) | inactive | inactive | –
6 | CC(C)(C)c1ccccc1 | inactive | inactive | inactive | inactive | inactive | inactive | inactive | inactive | inactive | inactive | inactive | inactive | inactive | – | – | inactive | – | inactive | inactive | –
7 | O=C1NCC2(CCN(CCc3ccccc3)CC2)O1 | inactive | inactive | inactive | inactive | inactive | inactive | – | inactive | inactive | inactive | inactive | inactive | inactive | -2.2% (inactive) | inactive | 13.8 µM (active) | – | inactive | inactive | –
8 | Nc1cc(S(=O)(=O)O)cc2cc(S(=O)(=O)O)cc(O)c12 | 48.3 µM (active) and 30.6 µM (active) | inactive | inactive | – | inactive | inactive | inactive | – | inactive | 43.1 µM (active) and 61.1 µM (active) | inactive | 54.5 µM (active) | inactive | – | – | 35.6 µM (active) | 19.9 µM (active) and 22.4 µM (active) | inactive | inactive | inactive
9 | Cc1cccc(O)c1C | inactive | 24.2 µM (active) and inactive | inactive | inactive | inactive | inactive | – | inactive | inactive | inactive | inactive | inactive | inactive | – | – | inactive | 70.5 µM (active) and inactive | inactive | inactive | –
10 | NC12CC3CC(CC(C3)C1)C2 | inactive | inactive | inactive | inactive | inactive | inactive | inactive | inactive | inactive | inactive | – | inactive | – | – | – | – | – | – | – | –
11 | CCn1c2ccccc2c2cc(N)ccc21 | inactive | inactive | 34.4 µM (active) | inactive | inactive | inactive | inactive | inactive | inactive | 53.9 µM (active) and inactive and 43.3 µM (active) | inactive | inactive and 30.6 µM (active) | 5.39 µM (active) and 30.6 µM (active) and inactive | – | – | 703 nM (active) and 3.99 µM (active) and 10 µM (active) | 4.43 µM (active) and 31.7 µM (active) and 12.6 µM (active) | inactive | inactive | –
12 | NCCO | inactive | inactive | inactive | inactive | inactive | inactive | – | inactive | inactive | inactive | – | inactive | 27.3 µM (active) | – | – | inactive and 5.03 µM (active) | inactive and 11.2 µM (active) | – | – | –
13 | Cc1ccc(-c2cc(C(F)(F)F)nn2-c2ccc(S(N)(=O)=O)cc2)cc1 | inactive | inactive | – | 76.6 µM (active) and inactive | inactive | inactive | inactive | 60.9 µM (active) and inactive | 54.3 µM (active) | 48.4 µM (active) and 61.1 µM (active) | inactive | 60.9 µM (active) and 61.1 µM (active) and inactive | 10.8 µM (active) and 5.45 µM (active) and 13.3 µM (active) | 0.916% (inactive) | – | 998 nM (active) and 35.6 µM (active) and 15.5 µM (active) | 28.1 µM (active) and 50.2 µM (active) | inactive | inactive | inactive
14 | CCN(CC)C(=O)Nc1ccc(OCC(O)CNC(C)(C)C)c(C(C)=O)c1 (stereo unspecified) | inactive | inactive | inactive | inactive | inactive | inactive | – | inactive | inactive | inactive | inactive | inactive | inactive | 1.62% (inactive) | inactive | – | inactive | inactive | inactive | –
15 | O=C(Oc1ccccc1)c1ccccc1O | inactive | inactive | inactive | inactive | inactive | inactive | inactive | inactive | inactive | inactive | inactive | inactive | inactive | – | – | inactive | inactive | – | – | –
